From PubChem BioAssay (Tox21)
“And” between values parts separate entries of the source, which are not always exact repeats. Identical values can stand only once. Results filed as inconclusive are left out. Where a structure was tested more than once in an assay, its records may differ in their call. The source made the active and inactive calls. Unless noted, calls come from the whole dose curve; as a rule, active = well fitted curve in the direction sought with a large enough effect in the repeat runs; inconclusive = weak or mixed curves; inactive = no such curve, though single readings can be large; an effect the other way counts as inactive or inconclusive.

Tests used:
[1] = qHTS assay to identify small molecule agonists of H2AX (AID 1224845; active = well fitted activation curve with a large enough effect in the signal ratio in the repeat runs, not every such curve was filed as active; the % refers to the signal ratio; note: potency is the fitted concentration of half-maximal effect)
Outline: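 Wild-type CHO-K1 cells plated overnight, then exposed 3 hr at 37C to compounds at 15 concentrations (0.76% DMSO). Lysed, then HTRF anti-pH2AX(S139)-cryptate/anti-H2AX-d2 detection after 24 hr at room temperature; emissions 665 and 620 nm.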

[2] = qHTS assay to identify small molecule agonists of H2AX - cell viability counter screen (AID 1224847; calls by dose curve; note: nearly all actives have a fitted effect of over 30% in size; note: potency is the fitted concentration of half-maximal effect)
Outline: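 Wild-type CHO-K1 cells (10% FBS medium) were plated overnight at 37C, exposed to compounds at 15 concentrations for 3 hr at 37C (0.76% DMSO final), and viability was read as CellTiter-Glo luminescence after 30 min at room temperature.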

[3] = qHTS assay to identify small molecule antagonists of the estrogen related receptor (ERR) signaling pathway from Tox21 library (AID 1224848); note: nearly all actives have a fitted effect of over 50% in size; note: potency is the fitted concentration of half-maximal effect
Outline: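 Cells: ERR line, 2,000/well; 6 h preincubation 37 C/5% CO2. Cpd in DMSO via pin tool; 18 h, 37 C. ONE-Glo, 30 min RT, luminescence.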

[4] = qHTS assay to identify small molecule agonists of the estrogen related receptor (ERR) signaling pathway from Tox21 library (AID 1224849; calls by dose curve; note: nearly all actives have a fitted effect of over 15% in size); settings: ERR reporter cell line, ONE-Glo luciferase, 18 h; at 92.4 µM (top of the series) unless noted
Outline: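 Agonist signal is luciferase luminescence from an ERR reporter cell line treated 18 h at 37 C with DMSO-dissolved compounds, read 30 min after ONE-Glo addition at room temperature.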

[5] = qHTS RealTime-Glo MT Cell Viability Assay in HepG2 cells - 24 hour (AID 1224867); note: nearly all actives have a fitted effect of over 50% in size; note: potency is the fitted concentration of half-maximal effect
Outline: (§1)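 Cells + NanoLuc/prosubstrate dispensed (600 cells/well) → 5 h at 37 C/5% CO2 → compounds in DMSO transferred → 40 h incubation at 37 C, luminescence read at 0, 8, 16, 24, 32, 40 h.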

[6] = qHTS RealTime-Glo MT Cell Viability Assay in HEK293 cells - 32 hour (AID 1224868); note: nearly all actives have a fitted effect of over 50% in size; note: potency is the fitted concentration of half-maximal effect
Outline: (§2)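 Tox21 10K qHTS, HEK293, 600 cells/well, RealTime-Glo reagent co-dispensed with cells; 5 h preincubation, compound by pintool, 37 C, luminescence at 0–40 h.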

[7] = A CellTox Green Cytotoxicity Assay to monitor cytotoxicity in HEK293 cells - 0 hour (AID 1224869); note: nearly all actives have a fitted effect of over 50% in size
Outline: (§3)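 Cytotoxicity was tracked continuously in HEK293 cells by a DNA-binding dye excluded from viable cells. Compounds were transferred in DMSO 5 h after seeding; fluorescence was recorded at intervals up to 40 h.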

[8] = A CellTox Green Cytotoxicity Assay to monitor cytotoxicity in HEK293 cells - 40 hour (AID 1224871); note: nearly all actives have a fitted effect of over 45% in size; note: potency is the fitted concentration of half-maximal effect
Outline: as §3

[9] = qHTS RealTime-Glo MT Cell Viability Assay in HEK293 cells - 16 hour (AID 1224872); note: nearly all actives have a fitted effect of over 50% in size; note: potency is the fitted concentration of half-maximal effect
Outline: as §2

[10] = qHTS RealTime-Glo MT Cell Viability Assay in HepG2 cells - 8 hour (AID 1224873); note: nearly all actives have a fitted effect of over 55% in size; note: potency is the fitted concentration of half-maximal effect
Outline: (§4)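 HepG2 cells mixed with RealTime-Glo MT reagents (NanoLuc plus cell-permeant prosubstrate) were seeded at 600 cells/well, incubated 5 h at 37 C/5% CO2, then pinned with compounds in DMSO; nonlytic luminescence tracked viability during 40 h treatment.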

[11] = qHTS RealTime-Glo MT Cell Viability Assay in HEK293 cells - 40 hour (AID 1224874); settings: RealTime-Glo luminescence; max response: stronger effect = lower value; note: nearly all actives have a fitted effect of over 50% in size; note: potency is the fitted concentration of half-maximal effect
Outline: (§5)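 Nonlytic bioluminescent viability monitoring. HEK293 at 600 cells/well with reagent; 5 h settle; compound transfer by pintool; plates held at 37 C and read at set time points.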

[12] = A CellTox Green Cytotoxicity Assay to monitor cytotoxicity in HEK293 cells - 24 hour (AID 1224875); note: nearly all actives have a fitted effect of over 45% in size; note: potency is the fitted concentration of half-maximal effect
Outline: as §3

[13] = qHTS RealTime-Glo MT Cell Viability Assay in HepG2 cells - 32 hour (AID 1224877); note: nearly all actives have a fitted effect of over 55% in size; note: potency is the fitted concentration of half-maximal effect
Outline: as §1

[14] = A CellTox Green Cytotoxicity Assay to monitor cytotoxicity in HepG2 cells - 40 hour (AID 1224879); note: nearly all actives have a fitted effect of over 40% in size; note: potency is the fitted concentration of half-maximal effect
Outline: (§6)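 Real-time, homogeneous cytotoxicity readout: dead-cell DNA staining by CellTox Green in HepG2 monolayers, fluorescence measured at timed intervals up to 40 h of continuous compound exposure.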

[15] = qHTS RealTime-Glo MT Cell Viability Assay in HEK293 cells - 0 hour (AID 1224880); note: top concentration of the series differs between compounds; nearly all actives have a fitted effect of over 45% in size
Outline: as §5

[16] = A CellTox Green Cytotoxicity Assay to monitor cytotoxicity in HEK293 cells - 32 hour (AID 1224881); note: nearly all actives have a fitted effect of over 40% in size; note: potency is the fitted concentration of half-maximal effect
Outline: as §3

[17] = qHTS RealTime-Glo MT Cell Viability Assay in HepG2 cells - 40 hour (AID 1224870); note: nearly all actives have a fitted effect of over 50% in size; note: potency is the fitted concentration of half-maximal effect
Outline: as §4

[18] = A CellTox Green Cytotoxicity Assay to monitor cytotoxicity in HepG2 cells - 16 hour (AID 1224876); note: nearly all actives have a fitted effect of over 45% in size; note: potency is the fitted concentration of half-maximal effect
Outline: as §6

[19] = A CellTox Green Cytotoxicity Assay to monitor cytotoxicity in HepG2 cells - 24 hour (AID 1224878); note: nearly all actives have a fitted effect of over 45% in size; note: potency is the fitted concentration of half-maximal effect
Outline: as §6
% is set by controls: 0 for no effect and ±100 for the full control effect.

Structure (SMILES) | Potency [1] | Potency [2] | Potency [3] | activity change, positive = activation [4] | Potency [5] | Potency [6] | Potency [7] | Potency [8] | Potency [9] | Potency [10] | Potency [11] | Potency [12] | Potency [13] | Potency [14] | Potency [15] | Potency [16] | Potency [17] | Potency [18] | Potency [19] | max response [11]
CCCN(CCC)c1c([N+](=O)[O-])cc(C(F)(F)F)c(N)c1[N+](=O)[O-] | 35.6 µM (active) | 50.4 µM (active) | 30.5 µM (active) | -75.7% (inactive) | 54.8 µM (active) | 19.4 µM (active) | inactive | 54.8 µM (active) | 12.3 µM (active) | 48.9 µM (active) | 19.4 µM (active) | 54.8 µM (active) | 48.9 µM (active) | 54.8 µM (active) | inactive | 54.8 µM (active) | – | – | – | –
CCCCCCCCNC(C)C(O)c1ccc(SC(C)C)cc1 (centres undefined) | inactive | 43.8 µM (active) | 23.7 µM (active) | -63% [at 42.5 µM] (inactive) | 13.4 µM (active) | 9.52 µM (active) | inactive | 16.9 µM (active) | 10.7 µM (active) | 21.3 µM (active) | 8.49 µM (active) | 16.9 µM (active) | 13.4 µM (active) | 15.1 µM (active) | – | 16.9 µM (active) | 13.4 µM (active) | 16.9 µM (active) | – | –
CCCCCCOC(=O)c1ccc(O)cc1 | inactive | 89.9 µM (active) and 101 µM (active) | inactive | 67.7% (active) and 70.3% (active) | inactive | 43.7 µM (active) and 21.9 µM (active) | inactive | – | 43.7 µM (active) and 21.9 µM (active) | inactive | 43.7 µM (active) and 21.9 µM (active) | inactive | – | 43.7 µM (active) and 11 µM (active) | inactive | – | inactive | 8.71 µM (active) | – | –
CCCCC(CC)COP(=O)(O)OCC(CC)CCCC (centres undefined) | inactive | inactive | 30.7 µM (active) and 27.3 µM (active) | -51.6% (inactive) and -55.8% (inactive) | inactive | – | inactive | 43.6 µM (active) | inactive | inactive | – | 43.6 µM (active) | – | 54.9 µM (active) | inactive | 43.6 µM (active) | inactive | – | 49.1 µM (active) and inactive | –
OCCN1CCN(CC/C=C2/c3ccccc3Sc3ccc(C(F)(F)F)cc32)CC1 | inactive | 55.2 µM (active) | 29.8 µM (active) | -67.6% [at 42.5 µM] (inactive) | 21.3 µM (active) | 19 µM (active) | inactive | 26.8 µM (active) | 19 µM (active) | 23.9 µM (active) | 19 µM (active) | 26.8 µM (active) | 15.1 µM (active) | 13.4 µM (active) | – | 26.8 µM (active) | 15.1 µM (active) | 23.9 µM (active) | – | –
O=c1[nH]sc2ccccc12 | inactive | 101 µM (active) | 43.3 µM (active) | -73.9% (inactive) | 21.9 µM (active) | 30.9 µM (active) | inactive | 54.9 µM (active) | 38.9 µM (active) | 34.7 µM (active) | 30.9 µM (active) | – | 21.9 µM (active) | 21.9 µM (active) | inactive | 54.9 µM (active) | 21.9 µM (active) | 34.7 µM (active) | 38.9 µM (active) | –
CCCCC(CC)CN=C(N)NC(N)=NCCCCCCN=C(N)NC(N)=NCC(CC)CCCC (centres undefined) | inactive | 43.8 µM (active) | 6.68 µM (active) | -65.1% [at 42.5 µM] (inactive) | 8.49 µM (active) | 5.35 µM (active) | inactive | 8.49 µM (active) | 6.74 µM (active) | 19 µM (active) | 4.25 µM (active) | 7.56 µM (active) | 8.49 µM (active) | 8.49 µM (active) | – | 9.52 µM (active) | 8.49 µM (active) | 8.49 µM (active) | 9.52 µM (active) | –
Cc1onc(-c2c(Cl)cccc2Cl)c1C(=O)N[C@@H]1C(=O)N2[C@@H]1SC(C)(C)[C@@H]2C(=O)O | inactive | inactive | inactive | -4.23% [at 42.5 µM] (inactive) | inactive | inactive | inactive | inactive | inactive | inactive | – | inactive | – | inactive | inactive | inactive | inactive | inactive | inactive | 9.42% (inactive)
CC(C)(C)C(=O)OCOC(=O)[C@@H]1N2C(=O)[C@@H](NC(=O)[C@H](N)c3ccccc3)[C@H]2SC1(C)C | inactive | inactive | inactive | 0.778% [at 42.5 µM] (inactive) | inactive | inactive | inactive | inactive | inactive | inactive | – | inactive | inactive | inactive | – | inactive | inactive | inactive | inactive | 5.37% (inactive)
C=CC(=O)OCC(CO)(COC(=O)C=C)COC(=O)C=C | 14.2 µM (active) | inactive | 8.66 µM (active) and 13.7 µM (active) | -68.9% (inactive) and -80.3% (inactive) | 11 µM (active) and 12.3 µM (active) | 3.48 µM (active) | inactive | 2.76 µM (active) and 9.77 µM (active) | 5.51 µM (active) | – | 3.48 µM (active) | 43.6 µM (active) | 12.3 µM (active) and 17.4 µM (active) | 11 µM (active) and 24.5 µM (active) | inactive | 15.5 µM (active) | 12.3 µM (active) and 19.5 µM (active) | inactive | 9.81 µM (active) | –
O=C(OCC(COC(=O)c1ccccc1)(COC(=O)c1ccccc1)COC(=O)c1ccccc1)c1ccccc1 | inactive | inactive | inactive | 9.84% (inactive) | inactive | 48.9 µM (active) | inactive | – | 43.6 µM (active) | – | 48.9 µM (active) | – | – | inactive | inactive | – | inactive | inactive | inactive | –
